34 compounds from PubChem BioAssay (EPA / NIEHS) can be followed below.

Molecules are shown by their SMILES. Active and inactive are the calls of the source. The calls were made as follows: active = hit-call score of the fitted dose curve at least 0.9, where 1 is the maximum; inactive = score below 0.9.

As a reminder, the AC50 is the concentration at which the activity in the assay is half-maximal.

Sequence of Cellular tumor antigen p53 (Homo sapiens) (P04637 whole entry, looked up): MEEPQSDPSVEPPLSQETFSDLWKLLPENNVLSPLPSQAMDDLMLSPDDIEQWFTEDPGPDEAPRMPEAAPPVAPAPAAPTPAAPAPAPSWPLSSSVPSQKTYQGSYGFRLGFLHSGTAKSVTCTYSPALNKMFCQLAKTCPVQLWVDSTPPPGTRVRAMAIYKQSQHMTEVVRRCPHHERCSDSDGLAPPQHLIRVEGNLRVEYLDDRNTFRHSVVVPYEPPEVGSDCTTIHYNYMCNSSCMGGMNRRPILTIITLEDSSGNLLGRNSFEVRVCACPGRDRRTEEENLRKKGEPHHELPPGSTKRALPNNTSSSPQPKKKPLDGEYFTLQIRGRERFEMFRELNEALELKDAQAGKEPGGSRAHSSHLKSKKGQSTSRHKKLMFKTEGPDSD

Read-out in this assay: Cellular tumor antigen p53 (Homo sapiens) (UniProt P04637)
The experiment in a line: LTEA_HepaRG_TP53: Life Technologies and Expression Analysis (LTEA) Assay for Tumor Protein P53 (TP53) using HepaRG (AID 2283537). To be noted: mRNA level, 48 h; actives raise or lower the signal. As to the method: LTEA_HepaRG is a cell based, multiplexed-readout assay that uses HepaRG, a human liver cell line, with measurements taken at 48 hours after chemical dosing on a 96-well plate.LTEA_HepaRG_TP53 is one of 102 assay component(s) measured in the LTEA HepaRG cell culture assay. It is a marker of Oxidative Stress.Data from the assay component LTEA_HepaRG_TP53 was analyzed into 1 endpoint. This assay endpoint, LTEA_HepaRG_TP53, was analyzed with bidirectional fitting relative to DMSO as the negative control and baseline of activity. Using a type of inducible reporter, measures of mRNA induction for gain or loss-of-signal activity can be used to understand regulation of transcription factor activity. To generalize the intended target to other relatable targets, this assay endpoint is annotated to the dna binding intended target family, where the subfamily is tumor suppressor.
A total of 1060 chemcials from the ToxCast library were tested in eight-point concentration-response experiments. Cell culture and cytotoxicity assays were conducted at Thermo Fisher Scientific's Custom Services facility (Madison, WI). A single lot of human HepaRG cells (Thermo Fisher Scientific, Frederick, MD) was used for the cell culture experiments. 96-well format collagen type I coated plates of human HepaRG cells were prepared using established methods. Briefly, cryopreserved HepaRG cells were thawed, plated at a density of approximately 100,000 cells/well in HepaRG Thaw, Plate, and General Purpose media (HPRG770, Thermo Fisher Scientific), and incubated for 48 hours. 0.5% DMSO was selected as vehicle control to balance the requisite need of DMSO in HepaRG cultures to maintain differentiation (for example, baseline metabolism, proportions of hepatocytes vs. cholangiocytes), while enabling further hepatic receptor pathway activation (for example, PXR and CAR) in response to chemical exposure. 48 hours after plating, the culture medium was replaced with HepaRG Serum-Free Incudtion Media. Cells were exposed to each test chemical in duplicate and maintained in CO2 incubators for another 48 hours. Chemical plates were thawed to room temperature and 200x concentrations of treatment groups were prepared. 8-point conentration-reponse curves were made with the highest exposure at 100 uM, followed by half-log dilutions, all in 0.5% DMSO. Each test plate contained variouse controls, induction positive controls (1mM phenobarbital), cytotoxicity positive controls ([…] aflatoxin B1), vehicle controls (0.5% DMSO), and total lysis controls (0.5% DMSO). Cell morphology images were taken using an Essen IncuCyte FLR automated microscope, with six 96-well plates imaged in about 24 minutes. Images were captured and exported and JPEG files. Spent culture media was transfered to black-well plates for the LDH assay, and remaining media was sorted at -80 C for later use. Cells were treated with RLT buffer and frozen until shipped for gene expression analysis. Total RNA was isolated from the cell suspension in 75 uL of Buffer RLT (Qiagen, Germantown, MD 20874) by Quintiles/Expression Analysis (Durham, NC) using a custom isolation procedure. Total RNA from each plate well was transferred to a preamplification plate. Fluidigm's 96.96 Dynamic ArrayTM (Fluidigm, Amsterdam, the Netherlands) technology was used for gene expression analyses by quantitative reverse transcription polymerase chain reaction (qRT-PCR, performed by Quintiles/Expression Analysis, Durham, NC)89. Standard TaqManTM Assays (Applied Biosystems/ThermoFisher Scientific, Foster City, CA) were used to assess the expression of 93 genes selected based on their selectivity and sensitivity to important hepatic receptors known to be modulated by environmental chemicals; importance in human hepatocyte functionality; and hepatotoxicity. […]
`O=C(O)c1cccc(C[C@@H]2COc3ccc(OCc4nc5cc(F)ccc5s4)cc3[C@@H]2O)c1`: the compound was called inactive.
Same read-out and setting: as for `c1ccc2ncccc2c1`, the entry is “inactive”.
Turning to `C=CN1CCCC1=O`, the call was inactive.
Turning to `CCCCCCCCCCCCCCO`, the compound was called inactive.
Still for that read-out and setting: as for `CCCCCCCC1CCC(=O)O1` (centres undefined), the entry is “inactive”; as for `CCCCCCCCCC`, “inactive”.
Turning to `CCOC(N)=O`, the compound was classed as inactive.
For `CCn1nc(C)c2c1C(=O)NCC(c1ccc(O)cc1)=N2`, the compound was called inactive.
Same read-out and setting: as for `CCCCCCCCN(C)C`, the entry is “inactive”; as for `CCc1cccc(CC)c1N`, “inactive”; as for `C[C@]12C=CC(=O)C=C1CC[C@H]1[C@@H]3C[C@@H](O)[C@](O)(C(=O)CO)[C@@]3(C)C[C@H](O)[C@@]12F`, “inactive”.
With `CCCCCCCC/C=C\CCCCCCCC(=O)OC[C@@H](O)[C@H]1OC[C@H](O)[C@H]1O`, the result was inactive.
Consider `CCCCC(CC)C(=O)OCCOCCOCCOC(=O)C(CC)CCCC` (centres undefined), for which the compound was called inactive.
For `CCN(CC)C(=S)SSC(=S)N(CC)CC`, the compound was classed as inactive.
In the case of `O=S1(=O)CCCO1`, the compound was called inactive.
With `CCCc1ccccc1`, the compound was called inactive.
Regarding `CCCCN1C(=O)[C@@H]([C@H](O)C2CCCCC2)NC(=O)C12CCN(Cc1ccc(Oc3ccc(C(=O)O)cc3)cc1)CC2`, the result was inactive.
Regarding `c1ccc2cc3ccccc3cc2c1`, the compound was classed as inactive.
As to `NC(=O)NN=Cc1ccc([N+](=O)[O-])o1`, the AC50 is 9.92 µM (active).
In the case of `CCc1ccc(O)c(C(C)(C)C)c1`, the result was inactive.
For `CC(=O)c1ccccc1`, the result was inactive.
As to `OCCOCCOCCO`, the outcome was inactive.
`CC(C)c1nnc2ccc(-c3ocnc3-c3cc(F)ccc3F)cn12`: the compound was called inactive.
As for `NNC(=O)c1ccncc1`, the compound was called inactive.
With `Cn1cc[nH]c1=S`, the compound was classed as inactive.
On to `OC(Cn1cncn1)(Cn1cncn1)c1ccc(F)cc1F`, for which the outcome was inactive.
Take `Cn1c(=O)c2[nH]cnc2n(C)c1=O`: the call was inactive.
As for `CC1(C)C(=O)N(Cl)C(=O)N1Cl`, the compound was classed as inactive.
Consider `CCCCOC(=O)c1ccccc1`, for which the compound was called inactive.
Turning to `O=C(O)c1ccc2c(c1)nc(C(=O)NC1CCN(C3CC3)CC1)n2Cc1cc(-c2ccc(Cl)s2)on1`, the outcome was inactive.
`OC(CCl)CCl`: the result was inactive.
Still for that read-out and setting: as for `CCCCCCCCCCCCCCCCOS(=O)(=O)O`, the entry is “inactive”.
Consider `c1ccc(C(O[C@@H]2CCCN(CCc3ccc4c(c3)OCO4)C2)c2ccccc2)cc1`, for which the AC50 was 75.4 µM (active).
In the case of `O=C1CN(N=Cc2ccc([N+](=O)[O-])o2)C(=O)N1`, the outcome was inactive.
